Data: the supplement of paper PMC11417369
Over roughly 25,000 sequences, “ln(normalized median fluorescence intensity)” has its median near 7.1; the highest 2% begin near 10. The entries come from a sample that favours the highest values as a whole.

Tested on: PfSIP2 AP2 domain 1 (GST-tagged)
Test: gcPBM binding intensity (ln(normalized median fluorescence intensity)); higher = stronger DNA binding
Summary of the method: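 GST-fused DNA-binding domains of P. falciparum, expressed in E. coli, were applied at about 25 μg on average for 1 h to an Agilent 4 × 180k array of primer-extended double-stranded 36-bp intergenic genomic probes and negative controls. Binding intensity is the highest Masliner-normalised natural-log median intensity across replicate spots of either probe orientation, measured with Alexa488 anti-GST antibody and a 488 nm scan.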

Sequence | gcPBM binding intensity (ln)
ATTCTAAATATCAGTGCACACATTTCTACGCAAAGT [CACACA_site474] | 9.9
TTATAATATGGATACACACACATATATAAATATATA [CACACA_site5314] | 6.98
TACTGTATTATAATTATGATTGACGAAATTAAAAAT [GTGCAC_negctrl_site358] | 6.91
TATCAATGGAAAATATATATTTGTATATATGTAATA [XGTACX_negctrl_site257] | 7.04
TTACGAATTACATATTGTACATATGCACAATTTTAA [XGTACX_site6802] | 7.4
ATATGACATAAAACATGTACATGTTCATAAATATAT [XGTACX_site1923] | 7.07
ATAATGAACAAAGTAGTGCACTTTCCTTATCTTTTC | 10.9
TTTATATTTATCCAAAGTACTTTTTAAAAACATACC [XGTACX_site4518] | 7.36
CATACAATAAATATGGTGCATTTTATGTAACCGTTT [GTGCAC_site9420] | 10.4
TATATTTATATCATCACACATTTTTTTTTTCTTTTT [CACACA_site6150] | 6.58
ATATAATAACATAACACACACATGTATTTATAGGTG [CACACA_site359] | 6.97
AAATTATGCATCGAGGTGCGTCTTAAAATATAGTGG | 10.3
TGTTGTATATCTCTATATAGCTATATTGTATATATA [TGCATGCA_negctrl_site323] | 6.97
ATATATTTTTTTTAGCGTACATGCAAAAAAAAAAAA [XGTACX_site4590] | 7.26
ATATTCTTGTTTAATACACACTGTAGTATTATATAT [CACACA_site4400] | 7.17
TACCAATGCATAACGGTGCAAAAAAATAAGGAATAA | 10.7
ATATATAAATATAGCATACACACAAAAAAATAAAAT [CACACA_site2332] | 7.11
TTATATTAATTTTGTTGTACTATTTGTGCATTAAAT [XGTACX_site4790] | 7.42
TATAAATATACAAACACACATACAAACATATATATA [CACACA_site1120] | 7.27
AAAGAATTATATAAGGTGCACGAATGTTTCTTTAAT | 10.9
TAAAATATATAAAACTGTACATTTTAAAGGCACAAC [XGTACX_site8342] | 7.55
AAAATATAATATATTGCACACAAAAAGTGAATTATT [CACACA_site8489] | 6.95
TTTATAAAATATCTTTCACACATTACTATGTATTAT [CACACA_site5148] | 6.83

Sequence | gcPBM binding intensity (ln)
TTTAGTTTTTATATAGCACACATATTGTGATTATGT [CACACA_site8316] | 6.96
CTATTTCAATTTAGTGCACACATTTTAATTTATAAG [CACACA_site2040] | 10.5
TTTATATGTATTAAGTGTACACATATAATGTGTTTG [XGTACX_site6629] | 7.29
AGTGTTTTTTATAAAGTGCAATATAAAAACAAAATG | 8.59
CACGTGAAAATACAAGCATGCAAGCTTTTTTTTTCT [TGCATGCA_site642] | 6.53
AATATTTGTTAAAGAGGTACACCATTTGGTAGGGAA [XGTACX_site2165] | 7.06
TGTGCATAAATTTATGCACACATAAAAAAAAAAAAA [CACACA_site8954] | 9.95
ATTAAAAAATCCATAGTGCACTACGATAGGTTCCGA [GTGCAC_site9463] | 10.5
ATATATAATTAATTTTGTACACATAAAAAAAAAAAT [XGTACX_site6647] | 7.25
TTTCATATATATGAAACACACAAAGGAAAAAAAATT [CACACA_site4144] | 7.23
CATACACATTTCATATGTACATAGATTGAAGGGAAG [XGTACX_site116] | 7.21
AATGGGATCATGGTATGTACTTACACAAATGAATTA [XGTACX_site5389] | 6.82
ATATCGGGTGCATTAACACACATTTATTTGAATAAA [CACACA_site2350] | 11.7
TATGTACAGACATATACACACCTCTATAATCTATAT [CACACA_site6482] | 7.09
TAATGTTGAGAATTTTGTACATATAGATCAATTTAT [XGTACX_site5426] | 6.84
ATACATCGTATATAAGTGCATATTAAGGTCTTAAGA [GTGCAC_site9560] | 8.11
TGAATAATCAATAGTACACACATATAAATATATATA [CACACA_site2813] | 7.28
TTTAATTTTTATATAACACACATATTGTAATTATGT [CACACA_site4566] | 6.97
ATATATATATATATATGTACATATATTTGTAATGTC [XGTACX_site8074] | 9.37
AAAAGTCTCTTTTTAGTGCACATTTTATTTAAATAT | 10.2
TTGTTCATATTTTTTATTGTGTTAATATTTATAAAA [GTGCAC_negctrl_site423] | 7.28
AATAAATACTAAATGGTGCAAAATTTTTTAACACTG | 10.7
TATGATACATAAATATGTACGTATAATATATATTTA [XGTACX_site7002] | 6.96

Sequence | gcPBM binding intensity (ln)
TTTTACGTGAGTAATACACACATATAAGTTTATATA [CACACA_site4120] | 6.74
TAAAGAAAAATATAAAGTACAAAAATAAAAAAAATA [XGTACX_site8226] | 6.93
ATATCATCTTCTCTATCATTTTTTTTTTTTTTTTTT [CACACA_negctrl_site1220] | 7.69
TTAATATTGTATCCAAGTACACAAATTATTATATTT [XGTACX_site8067] | 7.11
GACATATTCCCCCCCACACACACACCCACATACATA [CACACA_site2302] | 9.81
TCTTATGAATATCCCCGTACACATATATTTCTTATA [XGTACX_site6877] | 7.22
ATCTATATCTATAATACACACATCATAAAATATGTA [CACACA_site7230] | 7.19
AGAAAAATTCTAAGAACATGCAAAAAAATAAAAAAA [TGCATGCA_site293] | 6.84
AAATTAAAGGCATAAAAGAAAATATTTAATAAAAAA [CACACA_negctrl_site1689] | 6.57
TCTATTAACTGATGTGCATGTTATAACCTAGAAGTA [TGCATGCA_site359] | 7.42
ATTATATATATATTATGTACATATATTGAAGTGGAT [XGTACX_site5916] | 7.56
TGTGCACATAATTAGTGTACATTTTTTATTTAGACA [XGTACX_site317] | 10.9
GGAAAAAATATATGCACACCCCCCAAAAAAAAAAAA [CACACA_site2222] | 9.73
ATAAATAAATGGTGTTGTACTCTATTATATATATAT [XGTACX_site7835] | 8.66
CTCAAATGTTATTGTAGTACCTAAAAAATATATTCT [XGTACX_site1970] | 6.97
TTTTAAAAAACAAACACACACGTAGAAAAAAAAAAA [CACACA_site4608] | 6.99
ATATTTTTATTAGTAGTGCAATTTAGTGTATATATA [GTGCAC_site9542] | 8.39
GTATAGTACAAATAAGTGCATATAAAAGAAATACAG | 8.56
CCCCCCCACGAACACACACACATACATACCACATAT [CACACA_site7149] | 9.05
AGAAATAAGAAATATACACACATATATATATATATA [CACACA_site2808] | 9.79
TGAATATTCATATGCACACAAATTAATATACATAAT [CACACA_site442] | 7.03
TACATATAAATAATAACACACACCTAGGTACATGGA [CACACA_site838] | 6.89
AATTTTTTTTTTTTTTTTTTTTATATATGTGTGTGT [XGTACX_negctrl_site129] | 7.29

Sequence | gcPBM binding intensity (ln)
ACATATATGTATAATACACACACTAATATATAATTG [CACACA_site1966] | 7.15
TCATTTTAAATATGTGTGCACGTTATAATTTACACA | 9.54
ACATATATATATATATATAATATTTTATATTTATTA [CACACA_negctrl_site713] | 7.49
AAAAAAAAAAATATATTATTTTACTTGTTTATTTTA [CACACA_negctrl_site1447] | 6.68
AATACGGCAAACATTAAAAAATATAATAACAATAAA [CACACA_negctrl_site868] | 6.96
GTTAGGATAGATTAGACATGCACATAAATGCACTTC [TGCATGCA_site561] | 11
TTTTTTTTTAAGCAAAGGAAATCAAAATAAAAATAT [CACACA_negctrl_site719] | 7.08
TTATATTAGCCGATGGTGCATATATTTATAGGAAAA [GTGCAC_site9518] | 10.1
AAAAAAAAATACATATGTACTTATGTATAATGTTGT [XGTACX_site8104] | 7.14
TATATATCAATATTTACACACATGCGCCCACATAAA [CACACA_site7185] | 7.57
AAAGGTTTATATGATACACACATAAGTGATCAGGTT [CACACA_site190] | 6.75
TTTTTCATTTAGCTTTTACACACTATATATTATTGA [CACACA_site7888] | 7.16
ATTTTGATGATGTATGCACACATTGAAAATGAGAAA [CACACA_site2916] | 9.12
CTCCTCATATAATTTTGTACATAAAAAATTACCATT [XGTACX_site3879] | 7.31
TGCATAATTAAAAATGGTACACTGTATTTATAATAT [XGTACX_site1575] | 7.13
AATATTTTTCAATTTCATGTGCATTCATTGAAGTTA [CACACA_negctrl_site1232] | 7.34
TAAAGATGAAATATCACACATATATAAATATATAAA [CACACA_site4580] | 6.69
TGATTCTGTCATGGTGCACACCAGAACCATTATAAA [CACACA_site1965] | 11.9
ATTATTTATATTATGGTGCATAATTTTGGGTTTCTT | 10.2
ATATTATATATATACACACACACATGCATGCACATA [CACACA_site7917] | 8.98
AAAATACACGATAGTTGTACATTAAATGTATACAAT [XGTACX_site360] | 6.91
ATGCATAAAAGAAATACACACATAAATATATAAATA [CACACA_site2163] | 7.02
